Where “and” joins values, the source holds several entries; their conditions need not be identical. Identical values can stand only once. Compounds without any hit were thinned out: in the full panel of roughly 79,000, 15% have a hit. Calls of active or inactive are those of the source. Rule as the data show it: active = growth inhibition above about 70%; inactive = the rest.
Legend:
[1] = NCI Yeast Anticancer Drug Screen. Data for the rad50 strain (AID 155);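 also: 0% = growth of vehicle-only cultures of the same strain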; settings: S. cerevisiae rad50 strain growth inhibition, hits give high values; at 50.0 µM unless noted
Outline: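 Vehicle-treated cultures provide the reference for the growth inhibition reported for compound-exposed, repair-deficient yeast.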

[2] = NCI Yeast Anticancer Drug Screen. Data for the mec2-1 strain (AID 157); settings: S. cerevisiae mec2-1 strain, hits give high values; at 50.0 µM unless noted
Outline: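 Each compound was tested on mec2-1 yeast, a strain altered in DNA damage repair or cell cycle control. Growth inhibition is reported relative to vehicle.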

[3] = NCI Yeast Anticancer Drug Screen. Data for the sgs1 mgt1 strain (AID 161);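 also: 0% = growth of cultures given vehicle only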; settings: S. cerevisiae sgs1 mgt1 strain, hits give high values; at 50.0 µM unless noted
Outline: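 Genetically altered yeast, compound exposure, growth inhibition relative to vehicle.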

[4] = NCI Yeast Anticancer Drug Screen. Data for the cln2 rad14 strain (AID 165);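 also: 0% = growth equal to vehicle treated cultures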; settings: S. cerevisiae cln2 rad14 strain, hits give high values; at 50.0 µM unless noted
Outline: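 Test compounds were added to cln2 rad14 yeast cultures; inhibition of growth was then determined by comparison with vehicle treatment.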

[5] = NCI Yeast Anticancer Drug Screen. Data for the bub3 strain (AID 167); settings: S. cerevisiae bub3 mutant strain, hits give high values; at 50.0 µM unless noted
Outline: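 Mutant yeast screening strain plus compound; vehicle-treated cultures serve as the 0% inhibition reference.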

[6] = NCI Yeast Anticancer Drug Screen. Data for the mlh1 rad18 strain (AID 175); settings: S. cerevisiae mlh1 rad18 strain growth inhibition, hits give high values; at 50.0 µM unless noted
Outline: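 Inhibition values reflect reduced growth of mutant yeast versus vehicle-treated controls following compound exposure; the mutations affect DNA damage repair.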

Measured: growth inhibition

O=NN(CCCl)C(=O)Oc1ccccc1
inactive: [1] -1.95% | [2] -10.6% | [3] -0.05% | [4] 0.15% | [5] -1.9% | [6] -11.3%

CSc1ccc2c(c1)N(CCCN(C)C)c1ccccc1S2
inactive: [1] -15% | [2] -4.15% | [3] -1.05% | [4] -13.8% | [5] 44.5% | [6] 33.5%

CNC(=O)C(C)NC(=O)C(Cc1ccccc1)NC(=O)c1ccccc1 (stereo unspecified)
inactive: [1] -33% | [2] -52.7% | [3] -6.45% | [4] 15.4% | [5] 5.2% | [6] -11.7%

CC1=Nc2cc(Cl)c(Cl)cc2N(C)/C1=C/C1=C(Cl)C(=O)c2cc3c(Cl)ccc(Cl)c3cc2C1=O
inactive: [1] -0.05% | [2] 8.75% | [3] 13.1% | [4] 25.1% | [5] -1.4% | [6] 20.8%

CC(=O)N(c1nc2ccccc2s1)N1C(=O)c2ccccc2C1=O
inactive: [1] -18.8% | [2] -33.3% | [3] -17.9% | [4] -2.15% | [5] -40.2% | [6] -20.2%

O=C(O)NC(=O)c1cc([N+](=O)[O-])ccc1COC1CCCCO1 (stereo unspecified)
inactive: [1] 5.95% | [2] -0.85% | [3] 2.55% | [4] -11.7% | [5] 14.9% | [6] 0.75%

O=S(=O)(N/N=C1\CC2CCC1C2)c1ccccc1 (stereo unspecified)
inactive: [1] -7.05% | [2] -16.1% | [3] -16.9% | [4] 27.8% | [5] 21.4% | [6] 4.4%

CN(C)c1ccc(O[Si](Oc2ccc(N(C)C)cc2)(Oc2ccc(N(C)C)cc2)Oc2ccc(N(C)C)cc2)cc1
inactive: [1] 27.6% | [2] 37.2% | [3] 25.8% | [4] 29.4% | [5] 14.3% | [6] 43.8%

CCOC(=O)C(CCc1ccccc1)(NC(C)=O)C(=O)OCC
inactive: [1] 10.4% | [2] -7.8% | [3] 12.3% | [4] -4.65% | [5] 14.3% | [6] -10%

CS1(C)=Nc2c([N+](=O)[O-])cc([N+](=O)[O-])cc2S(=O)(=O)N=1
inactive: [1] -9.9% | [2] -12.1% | [3] -1.3% | [4] -15.9% | [5] -5% | [6] 6.55%

Cc1ccc(S(=O)(=O)Nc2ccccc2-c2nc3ccc(C)cc3c(=O)o2)cc1
inactive: [1] -5.35% | [2] -24.7% | [3] -7.8% | [4] 2.9% | [5] -7.55% | [6] -13.7%

O=C1OC(OC2CCCCC2)(c2ccccc2)c2ccccc21 (stereo unspecified)
inactive: [1] -25.1% | [2] -7.75% | [3] -0.15% | [4] -23.5% | [5] -1.65% | [6] -5.55%

C1=C(c2ccccc2)N(C2CCCCC2)C(c2ccccc2)=CN1Cc1ccccc1
inactive: [1] 45% | [2] 31.9% | [3] 69.5% | [4] 42% | [5] 50.1%
active: [6] 70.8%

CN(C)C(n1cc2c(c1)-c1ccc(Cl)cc1C(c1ccccc1F)=NC2)n1cc2c(c1)-c1ccc(Cl)cc1C(c1ccccc1F)=NC2
inactive: [1] 11.8% | [2] -8.8% | [3] 1% | [4] 7.8% | [5] -7.55% | [6] -22.9%

CCc1ccc(NS(=O)(=O)c2ccc(OC)cc2)cc1
active: [3] 80.2% | [6] 75.7%
inactive: [1] 37.9% | [2] 63.5% | [4] 25.9% | [5] 43.4%

CC(C)COC(c1ccccc1)c1ccccc1
inactive: [1] -9.5% | [2] -9.75% | [3] 5.15% | [4] 18.8% | [5] -12.8% | [6] -4.75%

C(#Cc1ccccc1)CC#Cc1ccccc1
inactive: [1] 5.4% | [2] 10.2% | [3] -11.7% | [4] -0.3% | [5] -11.2% | [6] 3.05%

CCOC(=O)CCC(Br)(Br)Br
inactive: [1] 10% | [2] 16% | [3] 1.7% | [4] 12.8% | [5] 4.6% | [6] 10.2%

O=C1OC(C(O)C(O)CO)C(O)C1O (stereo unspecified)
inactive: [1] 8.2% and -17.4% | [2] 7.7% and -27.4% | [3] 1.35% and -34.2% | [4] -16.9% and -32.7% | [5] 14.4% and -0.9% | [6] -23.7% and -1.8%

O=C(Nc1ccc(O)cc1)c1ccc([N+](=O)[O-])cc1
inactive: [1] -1.75% | [2] 6.6% | [3] 3.35% | [4] 0.05% | [5] 9.05% | [6] -2.2%

CC1(C)CC2(Nc3ccccc3N2)C2=C(O1)C(=O)OC2
inactive: [1] 9.45% | [2] -8.25% | [3] -18.7% | [4] -1.3% | [5] -6.15% | [6] -10.6%

CCOC(Nc1cc(Cl)cc(Cl)c1)C(=O)c1ccccc1 (stereo unspecified)
inactive: [1] -1.9% | [2] -0.7% | [3] -9.8% | [4] -3.05% | [5] 4.05% | [6] -5.65%

C=C(C)C1CCC2(C)CCC(=O)C(C)=C2C1 (stereo unspecified)
inactive: [1] 3.15% | [2] 1.35% | [3] -5.75% | [4] -19.7% | [5] -6.1% | [6] -4.15%

CON(C)C(=O)CNC(=O)OCC1c2ccccc2-c2ccccc21
inactive: [1] 8% | [2] -6.05% | [3] 5.35% | [4] 2.15% | [5] -5% | [6] -29.3%

O=C1NCC1c1ccccc1 (stereo unspecified)
inactive: [1] -12% | [2] -4.85% | [3] -8.65% | [4] 5.35% | [5] 19.1% | [6] 3.45%

O=C1c2ccccc2S(=O)(=O)c2c1cccc2[N+](=O)[O-]
inactive: [1] 14.1% | [2] -15.4% | [3] 3.6% | [4] 5.3% | [5] -4.7% | [6] 15.7%

O=C(CC(=O)c1cc(Cl)ccc1O)c1ccc2ccccc2n1
inactive: [1] -0.35% | [2] 13.2% | [3] 18.8% | [4] -21.8% | [5] -2.85% | [6] 22.4%

CC(C)c1ccccc1NC(=O)CCC(=O)NN
inactive: [1] -11.1% | [2] -7.95% | [3] -7.95% | [4] 6.1% | [5] -17.8% | [6] -11.7%

COC1OC(CO)C(O)C(Nc2ccc([N+](=O)[O-])cc2[N+](=O)[O-])C1O (stereo unspecified)
inactive: [1] 7.2% | [2] 1.05% | [3] 19.1% | [4] -53.6% | [5] -10.8% | [6] 1.1%

C#CCOC(=O)Nc1ccccc1
inactive: [1] 21.6% and 1.85% | [2] 12.7% and -1.2% | [3] -8.7% and -8.65% | [4] -72.2% and -54.2% | [5] -1.1% and -10.6% | [6] 5.55% and -0.8%

CCOc1ccc(/C=C/C(=O)c2sc(NNC(C)=O)nc2C)cc1
inactive: [1] 20.1% | [2] 25.1% | [3] -11.6% | [4] 12.7% | [5] 25.9% | [6] 22.4%

CC(=O)NNc1nc(C)c(C(=O)/C=C/c2ccc(NC(C)=O)cc2)s1
inactive: [1] 21.9% | [2] 16.1% | [3] 0.3% | [4] 9.15% | [5] 22.2% | [6] 31.5%

C=C1C(=O)OC2/C=C(\C)C(O)/C=C\C(C)(O)CC(OC(=O)/C(C)=C/C)C12 (stereo unspecified)
inactive: [1] -18% | [2] -37.6% | [3] -3.15% | [4] -2% | [5] -34.8% | [6] -26.8%

Cn1c(=O)[nH]c(=O)c2nc(-c3ccccc3)cnc21
inactive: [1] -11.9% | [2] 12.3% | [3] 2.55% | [4] -13.6% | [5] -2.7% | [6] -0.65%

O=C(Cc1ccccc1)CC(CC(=O)Cc1ccccc1)c1ccccc1
inactive: [1] 31% | [2] -16.7% | [3] 6.6% | [4] 15.8% | [5] 3.7% | [6] -6.15%

COC(=O)CC1C(C)(C)C(=O)C2CC3=C4CC(=O)OC(c5ccoc5)C4(C)CCC3C1(C)C2=O (stereo unspecified)
inactive: [1] 1.3% | [2] 2.4% | [3] -20.1% | [4] -8.3% | [5] -31.9% | [6] 16.8%

O=c1oc(=O)c2cc3c(=O)oc(=O)c3cc12
inactive: [1] -21.4% | [2] 11.1% | [3] -6.75% | [4] -28% | [5] 7.1% | [6] -5.6%

COc1ccccc1CN1CCCN(Cc2ccccc2OC)C1c1ccc(N(C)C)cc1
inactive: [1] 59.6% | [2] 32.6% | [3] 32.5% | [4] 22.8% | [5] 14.3% | [6] 49.2%

CC(NC(C#N)CC12CC3CC(CC(C3)C1)C2)c1ccccc1 (stereo unspecified)
inactive: [1] -11.8% | [2] -11.4% | [3] -11.6% | [4] 12.2% | [5] 6.75% | [6] -30.6%

CCOC(=O)C1CC1
inactive: [1] -9.65% | [2] -39.5% | [3] 1% | [4] 0.05% | [5] -9.75% | [6] -2.7%

Nc1c(I)cc(I)c(C(=O)O)c1I
inactive: [1] -44% | [2] -31.9% | [3] -17% | [4] -14.8% | [5] -25.4% | [6] -39.1%
